Measured values reported in article PMC13423814.

target: SF3B2 (UniProt Q13435); details: DSSO, in cells

Chain of SNRPE, P62304 (P62304 whole entry): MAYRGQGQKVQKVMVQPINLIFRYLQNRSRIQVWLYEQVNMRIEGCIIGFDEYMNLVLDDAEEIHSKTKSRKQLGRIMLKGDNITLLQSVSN
Chain of HTATSF1, O43719 (O43719 whole entry): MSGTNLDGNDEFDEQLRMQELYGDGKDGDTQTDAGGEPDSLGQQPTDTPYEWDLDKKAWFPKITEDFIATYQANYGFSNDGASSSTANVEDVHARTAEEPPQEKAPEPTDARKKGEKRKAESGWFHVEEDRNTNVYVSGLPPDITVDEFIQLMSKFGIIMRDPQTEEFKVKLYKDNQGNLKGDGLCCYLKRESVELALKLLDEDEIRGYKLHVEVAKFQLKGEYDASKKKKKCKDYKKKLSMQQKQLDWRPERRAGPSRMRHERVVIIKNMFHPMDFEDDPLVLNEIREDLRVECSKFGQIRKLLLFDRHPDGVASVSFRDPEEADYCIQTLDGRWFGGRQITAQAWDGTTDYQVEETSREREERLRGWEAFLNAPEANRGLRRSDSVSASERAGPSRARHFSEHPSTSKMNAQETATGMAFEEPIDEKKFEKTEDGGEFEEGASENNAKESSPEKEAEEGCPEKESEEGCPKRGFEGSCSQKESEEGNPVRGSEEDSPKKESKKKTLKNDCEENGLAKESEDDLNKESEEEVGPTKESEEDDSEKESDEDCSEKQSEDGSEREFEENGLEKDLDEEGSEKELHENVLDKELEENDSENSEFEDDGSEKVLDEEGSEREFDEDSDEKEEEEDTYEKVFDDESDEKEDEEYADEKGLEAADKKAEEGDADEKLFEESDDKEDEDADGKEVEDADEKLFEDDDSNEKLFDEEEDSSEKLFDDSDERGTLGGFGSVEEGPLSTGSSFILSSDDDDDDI
Chain of CANX, P27824 (P27824 whole entry): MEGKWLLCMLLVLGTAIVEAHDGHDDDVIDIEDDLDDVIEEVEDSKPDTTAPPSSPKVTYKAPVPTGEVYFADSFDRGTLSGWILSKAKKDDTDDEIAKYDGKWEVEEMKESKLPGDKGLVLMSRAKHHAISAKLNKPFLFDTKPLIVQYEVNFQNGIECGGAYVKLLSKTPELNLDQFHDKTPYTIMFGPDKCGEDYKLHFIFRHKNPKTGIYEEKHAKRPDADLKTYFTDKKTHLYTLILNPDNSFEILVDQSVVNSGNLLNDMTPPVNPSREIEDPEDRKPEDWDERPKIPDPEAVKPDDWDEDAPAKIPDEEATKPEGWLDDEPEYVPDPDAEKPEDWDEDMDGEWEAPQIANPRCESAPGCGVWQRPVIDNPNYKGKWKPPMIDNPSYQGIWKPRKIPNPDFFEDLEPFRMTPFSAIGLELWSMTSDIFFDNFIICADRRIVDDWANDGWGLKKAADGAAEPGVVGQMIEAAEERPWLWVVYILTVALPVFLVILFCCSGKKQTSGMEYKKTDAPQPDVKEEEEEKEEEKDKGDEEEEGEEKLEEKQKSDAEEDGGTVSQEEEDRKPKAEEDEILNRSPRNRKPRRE
Chain of ANXA3, P12429 (P12429 whole entry): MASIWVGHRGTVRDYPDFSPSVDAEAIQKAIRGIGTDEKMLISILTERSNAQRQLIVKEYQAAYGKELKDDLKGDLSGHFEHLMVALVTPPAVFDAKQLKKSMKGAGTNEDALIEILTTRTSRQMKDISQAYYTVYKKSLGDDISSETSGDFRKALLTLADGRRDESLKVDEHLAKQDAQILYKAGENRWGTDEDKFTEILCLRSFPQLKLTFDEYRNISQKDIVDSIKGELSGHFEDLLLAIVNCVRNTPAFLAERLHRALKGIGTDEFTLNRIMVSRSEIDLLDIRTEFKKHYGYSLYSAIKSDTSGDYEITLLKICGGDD
Chain of TMEM43, Q9BTV4 (Q9BTV4 whole entry): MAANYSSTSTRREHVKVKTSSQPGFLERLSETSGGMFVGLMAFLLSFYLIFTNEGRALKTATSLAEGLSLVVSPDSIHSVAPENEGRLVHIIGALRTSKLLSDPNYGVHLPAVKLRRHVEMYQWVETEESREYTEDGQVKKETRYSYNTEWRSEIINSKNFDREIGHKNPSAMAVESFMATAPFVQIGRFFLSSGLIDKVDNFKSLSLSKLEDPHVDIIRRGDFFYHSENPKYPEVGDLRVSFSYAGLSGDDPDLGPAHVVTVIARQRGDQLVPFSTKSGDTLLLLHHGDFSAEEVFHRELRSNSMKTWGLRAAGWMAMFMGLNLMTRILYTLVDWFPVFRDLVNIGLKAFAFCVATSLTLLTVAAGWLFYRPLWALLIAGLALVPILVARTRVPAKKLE
Chain of ANXA4, P09525 (P09525 whole entry): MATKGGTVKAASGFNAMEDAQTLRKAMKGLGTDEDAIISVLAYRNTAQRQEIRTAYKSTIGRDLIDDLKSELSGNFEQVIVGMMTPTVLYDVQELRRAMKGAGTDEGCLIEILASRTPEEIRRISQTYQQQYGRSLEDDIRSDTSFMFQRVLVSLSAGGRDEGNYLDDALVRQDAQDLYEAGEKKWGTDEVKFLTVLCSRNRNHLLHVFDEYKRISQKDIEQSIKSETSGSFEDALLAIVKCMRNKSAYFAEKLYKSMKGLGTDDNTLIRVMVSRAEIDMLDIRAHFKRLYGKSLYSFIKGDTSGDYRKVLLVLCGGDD

Row | Substance | cross-linked residues
1 | SNRPE, P62304 | K12 - K352
2 | HTATSF1, O43719 | K217 - K543
3 | SNRPB, P14678 | K57 - S319
4 | SNRPA1, P09661 | K172 - S319

target: TMEM109 (UniProt Q9BVC6); details: DSSO, in cells
Sequence (Q9BVC6 whole entry): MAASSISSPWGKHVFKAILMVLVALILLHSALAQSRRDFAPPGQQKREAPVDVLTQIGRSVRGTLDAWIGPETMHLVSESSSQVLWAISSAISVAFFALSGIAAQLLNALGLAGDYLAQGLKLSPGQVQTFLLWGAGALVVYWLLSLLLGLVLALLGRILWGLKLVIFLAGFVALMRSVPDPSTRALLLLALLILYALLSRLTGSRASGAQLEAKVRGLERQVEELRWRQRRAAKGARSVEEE

Row | Substance | cross-linked residues
5 | ANXA3, P12429 | K263 - K215
6 | TMEM43, Q9BTV4 | K18 - K215
7 | CANX, P27824 | K516 - K215
8 | ANXA4, P09525 | K57 - K215
